The values below come from PubChem BioAssay (NCATS).

Each structure is given as a SMILES string. Records with an inconclusive call do not appear. Activity calls are given as the source filed them. The call rests on the fitted dose curve; in most records, active means well fitted inhibition curve with a large enough effect; inconclusive means small, poorly fitted or top-dose-only effect; inactive means flat fitted curve, though single readings scatter.

Common to all, as to assay: qHTS profiling for inhibitors of Plasmodium falciparum proliferation (AID 504749); further: nearly all actives have a fitted effect of over 60% in size
What all share (settings): P. falciparum in erythrocytes, SYBR Green DNA, 72 h; series mostly up to 28.7 µM
In general terms: In qHTS, concentration-response curves come from the screen itself.

For one experiment, the system named is CP203. In outline:
(§1)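 Each compound contacts P. falciparum-infected red blood cells for 72 h at 37 C; lysis buffer (Tris, EDTA, saponin, Triton X, SYBR Green I) is added and fluorescence measured next morning; values normalized to controls.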

For a further experiment, the system named is CP211. In outline: as §1
The subject of the next experiment is CP215. An outline of the steps: as §1
The next experiment relates to CP217. In outline: as §1
A further experiment concerns CP237. An outline of the steps: as §1
A further experiment concerns CP238. In outline:
as §1

A further experiment has as its system CP247. In outline: as §1
A further experiment relates to CP250. An outline of the steps:
as §1

The subject of a further experiment is CP252. In outline:
as §1

The next experiment concerns CP256. In outline:
as §1
Potency means the concentration at half of the fitted maximal effect.

For `Cc1cc2cc3c(C)cc(=O)oc3c(C)c2o1`, the Potency result in the experiment on CP203, in the experiment on CP211, in the experiment with CP215, in the experiment with CP217, in the experiment on CP237 and in the experiment on CP238 was “inactive” throughout. The Potency entry in the experiment with CP247, in the experiment on CP250, in the experiment with CP252 and in the experiment on CP256 was “inactive” each time.
`C=CCc1cc(OC)c(O)c(C(=O)NCCO)c1`: the Potency result in the experiment with CP203, with CP211, in the experiment on CP215, with CP217, with CP237 and in the experiment with CP238 was “inactive” each time. Further, the Potency entry with CP247, with CP250, with CP252 and in the experiment on CP256 was “inactive” each time.
In the case of `O=C(NC(Cc1cc(=O)[nH]c2ccccc12)C(=O)O)c1ccc(Cl)cc1` (stereo not given), the Potency result with CP203, in the experiment on CP211, with CP215, in the experiment on CP217, with CP237 and in the experiment on CP238 was “inactive” throughout. Moreover, the Potency result in the experiment on CP247, with CP250, with CP252 and with CP256 was “inactive” throughout.
For the compound `C[C@]12CCC(=O)C=C1CC[C@@H]1[C@H]2[C@@H](O)C[C@@]2(C)[C@H]1CC[C@]2(O)C(=O)CO`, the Potency entry in the experiment with CP203, with CP211, in the experiment with CP215, with CP217, in the experiment on CP237 and with CP238 was “inactive” throughout. In addition, the Potency result in the experiment on CP247, with CP250, in the experiment with CP252 and in the experiment with CP256 was “inactive” each time.
Take `Nc1cc(C(Cl)=C(Cl)Cl)c(S(N)(=O)=O)cc1S(N)(=O)=O`: the Potency entry with CP203, in the experiment on CP211, in the experiment on CP215, with CP217, in the experiment with CP237 and in the experiment on CP238 was “inactive” throughout. The Potency result with CP247, with CP250, in the experiment on CP252 and in the experiment with CP256 was “inactive” in each case.
As to `COC1=C(OC)C(=O)C(CCCCCCCCCCO)=C(C)C1=O`, the Potency result in the experiment with CP203, with CP211, in the experiment on CP215, in the experiment on CP217, in the experiment on CP237 and in the experiment with CP238 was “inactive” throughout. The Potency result in the experiment with CP250, in the experiment with CP252 and in the experiment with CP256 was “inactive” throughout.
As for `O=c1oc2cc(O)ccc2s1`, the Potency entry with CP203, in the experiment on CP211, with CP215, in the experiment on CP217, in the experiment with CP237 and with CP238 was “inactive” in each case. Further, the Potency entry in the experiment on CP247, with CP252 and in the experiment with CP256 was “inactive” in each case.
For the compound `C[C@H](Cn1cnc2c(N)ncnc21)OCP(=O)(O)O`, the Potency entry with CP211, in the experiment with CP215, in the experiment on CP217, in the experiment with CP237, in the experiment with CP238 and in the experiment on CP247 was “inactive” in each case. For the same compound, the Potency entry with CP250, with CP252 and in the experiment on CP256 was “inactive” each time.
`C=C(c1ccc(C(=O)O)cc1)c1cc2c(cc1C)C(C)(C)CCC2(C)C`: the Potency entry in the experiment with CP211, in the experiment with CP215, in the experiment with CP217, with CP237, with CP238 and in the experiment on CP247 was “inactive” each time. Also, the Potency result with CP250, in the experiment on CP252 and with CP256 was “inactive” each time.
For `Cc1c(OCC(F)(F)F)ccnc1CS(=O)c1nc2ccccc2[nH]1` (stereo not given), the Potency result with CP211, in the experiment with CP215, with CP217, with CP237, in the experiment with CP238 and with CP247 was “inactive” throughout. The Potency entry with CP250, in the experiment on CP252 and in the experiment with CP256 was “inactive” each time.
As for `CC(S)C(=O)NCC(=O)O` (stereo not given), the Potency entry in the experiment with CP211, with CP215, with CP217, with CP237, with CP238 and with CP247 was “inactive” in each case. Also, the Potency entry in the experiment on CP250, in the experiment on CP252 and in the experiment with CP256 was “inactive” each time.
As for `O=C(O)c1cc(=O)c2c(OCC(O)COc3cccc4oc(C(=O)O)cc(=O)c34)cccc2o1`, the Potency entry with CP211, in the experiment with CP215, with CP217, with CP237, in the experiment with CP238 and with CP247 was “inactive” each time. The Potency entry in the experiment on CP250, with CP252 and in the experiment with CP256 was “inactive” in each case.
As to `CC1(C)CCC(C)(C)c2cc(NC(=O)c3ccc(C(=O)O)cc3)ccc21`, the Potency result with CP211, in the experiment with CP215, in the experiment with CP217, in the experiment on CP237, in the experiment on CP238 and in the experiment on CP247 was “inactive” each time. The Potency result in the experiment with CP250, in the experiment on CP252 and in the experiment with CP256 was “inactive” in each case.
Take `CC1(C)NC(=O)N(c2ccc([N+](=O)[O-])c(C(F)(F)F)c2)C1=O`: the Potency entry in the experiment with CP211, in the experiment on CP215, with CP217, in the experiment with CP237, in the experiment on CP238 and with CP247 was “inactive” in each case. The Potency entry with CP250, in the experiment with CP252 and in the experiment on CP256 was “inactive” in each case.
On to `CCN(CCO)CCCC(C)Nc1ccnc2cc(Cl)ccc12` (stereo not given), for which the Potency entry in the experiment on CP211, in the experiment on CP215, with CP217, in the experiment on CP237, with CP238 and in the experiment with CP247 was “inactive” throughout. The Potency entry in the experiment with CP250, with CP252 and in the experiment on CP256 was “inactive” in each case.
For the compound `CC(C)(S)[C@@H](N)C(=O)O`, the Potency result in the experiment on CP211, with CP215, with CP217, in the experiment on CP237, in the experiment with CP238 and with CP247 was “inactive” throughout. In addition, the Potency result in the experiment with CP250, in the experiment on CP252 and with CP256 was “inactive” throughout.
For the compound `Cc1cccc(C)c1OCC(=O)N[C@@H](Cc1ccccc1)[C@@H](O)C[C@H](Cc1ccccc1)NC(=O)[C@H](C(C)C)N1CCCNC1=O`, the Potency was 7.57 µM (active) in the experiment on CP211; 6.01 µM (active) in the experiment on CP215; 3.98 µM (active) in the experiment on CP217; 2.82 µM (active) in the experiment on CP237; 5.01 µM (active) in the experiment on CP238; 7.08 µM (active) with CP247. For the same compound, the Potency in the experiment with CP250 was 7.08 µM (active); in the experiment with CP252, 4.47 µM (active); in the experiment with CP256 it was 11.2 µM (active).
Take `CC(C)[C@H](N)C(=O)OCCOCn1cnc2c(=O)[nH]c(N)nc21`: the Potency entry in the experiment on CP211, with CP215, in the experiment with CP217, in the experiment with CP237, with CP238 and in the experiment with CP247 was “inactive” in each case. In addition, the Potency result in the experiment with CP250, with CP252 and in the experiment on CP256 was “inactive” throughout.
Regarding `O=C(CS(=O)Cc1ccco1)NCC=CCOc1cc(CN2CCCCC2)ccn1` (stereo not given), the Potency result in the experiment on CP211, in the experiment on CP215, with CP217, with CP237, with CP238 and in the experiment on CP247 was “inactive” in each case. For the same compound, the Potency entry with CP250 and in the experiment with CP252 was “inactive” each time.
For `N=C(N=C(N)N)N1CCOCC1`, the Potency entry with CP211, with CP215, with CP217, in the experiment with CP237, in the experiment with CP238 and with CP247 was “inactive” in each case. Further, the Potency result with CP250, with CP252 and with CP256 was “inactive” throughout.
Consider `Cc1c(C(=O)NN2CCCCC2)nn(-c2ccc(Cl)cc2Cl)c1-c1ccc(Cl)cc1`, for which the Potency in the experiment on CP203 is 13.5 µM (active); with CP215 it was 13.5 µM (active); in the experiment with CP217 it was 11.2 µM (active); with CP237, 12.6 µM (active); in the experiment with CP247, 7.94 µM (active); in the experiment with CP256 it was 11.2 µM (active).
